Each structure is given as a SMILES string. The panel holds about 79,000 compounds, 15% with a hit somewhere; the sample as a whole holds those more often. A number with no mark means an inactive call. Calls of active or inactive are those of the source. Cut-off read from the data, not from the text of the source: active = growth inhibition above about 70%; inactive = the rest.

Experiment [1] can be described thus: NCI Yeast Anticancer Drug Screen. Data for the rad50 strain (AID 155).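 Note: 0% = growth of vehicle-only cultures of the same strain.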 The note with it: S. cerevisiae rad50 strain growth inhibition, stronger effect = higher value. In short, it runs like this:
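A DNA repair-deficient yeast mutant serves as the test organism; compound-induced growth inhibition is calculated against vehicle-treated cells.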

A short description of experiment [2]: NCI Yeast Anticancer Drug Screen. Data for the mec2-1 strain (AID 157). The following applies: S. cerevisiae mec2-1 strain, stronger effect = higher value. An outline of the steps: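 Mutant yeast (mec2-1) grown with compound; growth inhibition relative to vehicle control reported.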
The nature of experiment [3]: NCI Yeast Anticancer Drug Screen. Data for the sgs1 mgt1 strain (AID 161).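 Note: 0% = growth of cultures given vehicle only.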 The following applies: S. cerevisiae sgs1 mgt1 strain, stronger effect = higher value. An outline of the steps:
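Yeast cells carrying a defined DNA-repair defect were exposed to test compounds. Growth inhibition was measured relative to vehicle-treated controls.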

Experiment [4] in a line: NCI Yeast Anticancer Drug Screen. Data for the cln2 rad14 strain (AID 165).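 Note: 0% = growth equal to vehicle treated cultures.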 The following applies: S. cerevisiae cln2 rad14 strain, stronger effect = higher value. In short, it runs like this: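 Readout is yeast growth inhibition versus vehicle-treated controls, using a strain with cln2 and rad14 alterations exposed to compound.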
Experiment [5] is described as follows: NCI Yeast Anticancer Drug Screen. Data for the bub3 strain (AID 167). The note with it: S. cerevisiae bub3 mutant strain, stronger effect = higher value. In short, it runs like this: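 Inhibition values come from growth of compound-treated mutant yeast normalised to vehicle-treated controls.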
The nature of experiment [6]: NCI Yeast Anticancer Drug Screen. Data for the mlh1 rad18 strain (AID 175). The note with it: S. cerevisiae mlh1 rad18 strain growth inhibition, stronger effect = higher value. An outline of the steps: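 Genetically defined yeast (DNA repair-deficient) exposed to compounds; growth inhibition determined relative to vehicle.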
Setting [7] is: at 5.0 µM (retest, dose inferred, filed as 0.5).
Setting [8] is: at 50.0 µM (retest, dose inferred, filed as 5.0).

With `O=C(Nc1ccc(F)cc1)N1CCCCC1`, the growth inhibition in experiment [1] (setting [7]) was 41%; in experiment [1] (setting [8]), 43%; in experiment [1] (at 50.0 µM) it was 8.15%; in experiment [2] (setting [7]), 36%; in experiment [2] (setting [8]), 29%; in experiment [2] (at 50.0 µM) it was 47%. Further, the growth inhibition in experiment [3] (setting [7]) is 40%; in experiment [3] (setting [8]), 42%; in experiment [3] (at 50.0 µM) it was 36.9%; in experiment [4] (setting [7]), 29%; in experiment [4] (setting [8]), 31%; in experiment [4] (at 50.0 µM) it was 9.25%. The growth inhibition in experiment [5] (setting [7]) was 41%; in experiment [5] (setting [8]) it was 70% (active); in experiment [5] (at 50.0 µM), 17.3%; in experiment [6] (setting [7]) it was 43%; in experiment [6] (setting [8]), 39%; in experiment [6] (at 50.0 µM) it was 33.1%.

Consider `O=C(O)/C=C/c1ccc(Cl)cc1Cl`, for which the growth inhibition is 6% in experiment [1] (setting [7]); 95% (active) in experiment [1] (setting [8]); 89.5% (active) in experiment [1] (at 50.0 µM); -8% in experiment [2] (setting [7]); 56% in experiment [2] (setting [8]); 33.5% in experiment [2] (at 50.0 µM). Also, the growth inhibition was 2% in experiment [3] (setting [7]); 39% in experiment [3] (setting [8]); 65.8% in experiment [3] (at 50.0 µM); 1% in experiment [4] (setting [7]); 57% in experiment [4] (setting [8]); 37.8% in experiment [4] (at 50.0 µM). Further, the growth inhibition was 41% in experiment [5] (setting [7]); 85% (active) in experiment [5] (setting [8]); 74.3% (active) in experiment [5] (at 50.0 µM); 6% in experiment [6] (setting [7]); 94% (active) in experiment [6] (setting [8]); 92.6% (active) in experiment [6] (at 50.0 µM).

With `Brc1ccc(N=NN2CCCC2)cc1`, the growth inhibition in experiment [1] (setting [7]) was 14%; in experiment [1] (setting [8]), 12%; in experiment [1] (at 50.0 µM) it was 74% (active); in experiment [2] (setting [7]), 0%; in experiment [2] (setting [8]), 8%; in experiment [2] (at 50.0 µM) it was 59.6%. The growth inhibition is 33% in experiment [3] (setting [7]); 33% in experiment [3] (setting [8]); 86.4% (active) in experiment [3] (at 50.0 µM); 36% in experiment [4] (setting [7]); 36% in experiment [4] (setting [8]); 68% in experiment [4] (at 50.0 µM). Also, the growth inhibition in experiment [5] (setting [7]) was 30%; in experiment [5] (setting [8]), 37%; in experiment [5] (at 50.0 µM), 85.6% (active); in experiment [6] (setting [7]), 7%; in experiment [6] (setting [8]), 5%; in experiment [6] (at 50.0 µM) it was 86.1% (active).

Turning to `CCCCCCOC(=O)C(N)Cc1ccc(OC)cc1` (configuration not stated), the growth inhibition in experiment [1] (setting [7]) was 5%; in experiment [1] (setting [8]), 21%; in experiment [1] (at 50.0 µM) it was 39.2%; in experiment [2] (setting [7]) it was 7%; in experiment [2] (setting [8]), 29%; in experiment [2] (at 50.0 µM), 40.5%. In addition, the growth inhibition was 6% in experiment [3] (setting [7]); 42% in experiment [3] (setting [8]); 56.2% in experiment [3] (at 50.0 µM); 2% in experiment [4] (setting [7]); 17% in experiment [4] (setting [8]); 32.4% in experiment [4] (at 50.0 µM). Also, the growth inhibition in experiment [5] (setting [7]) is 5%; in experiment [5] (setting [8]), 80% (active); in experiment [5] (at 50.0 µM), 52%; in experiment [6] (setting [7]) it was -1%; in experiment [6] (setting [8]) it was 43%; in experiment [6] (at 50.0 µM) it was 48.1%.

Regarding `CC1=C(Br)S(=O)(=O)N(c2ccccc2)C(CBr)=C1Br`, the growth inhibition in experiment [1] (setting [7]) is 57%; in experiment [1] (setting [8]), 95% (active); in experiment [1] (at 50.0 µM), 19.8%; in experiment [2] (setting [7]) it was 41%; in experiment [2] (setting [8]), 97% (active); in experiment [2] (at 50.0 µM) it was 18.1%. In addition, the growth inhibition in experiment [3] (setting [7]) is 81% (active); in experiment [3] (setting [8]), 99% (active); in experiment [3] (at 50.0 µM) it was 16.9%; in experiment [4] (setting [7]) it was 26%; in experiment [4] (setting [8]), 95% (active); in experiment [4] (at 50.0 µM) it was 5.05%. In addition, the growth inhibition in experiment [5] (setting [7]) is 53%; in experiment [5] (setting [8]) it was 96% (active); in experiment [5] (at 50.0 µM), 27.7%; in experiment [6] (setting [7]), 70% (active); in experiment [6] (setting [8]), 93% (active); in experiment [6] (at 50.0 µM), 50.1%.

`C=C1C(=O)C23OC2C1CCC(=O)C1(C)CC[C@H](OC(C)=O)C(C)(C)[C@H]1CC3O` (some centres not stated): the growth inhibition in experiment [1] (setting [7]) is 86% (active); in experiment [1] (setting [8]), 79% (active); in experiment [1] (at 50.0 µM), 99.2% (active); in experiment [2] (setting [7]), 92% (active); in experiment [2] (setting [8]), 31%; in experiment [2] (at 50.0 µM), 100% (active). The growth inhibition in experiment [3] (setting [7]) is 92% (active); in experiment [3] (setting [8]) it was 42%; in experiment [3] (at 50.0 µM) it was 99.5% (active); in experiment [4] (setting [7]) it was 71% (active); in experiment [4] (setting [8]) it was 16%; in experiment [4] (at 50.0 µM) it was 99.2% (active). Also, the growth inhibition in experiment [5] (setting [7]) is 92% (active); in experiment [5] (setting [8]), 27%; in experiment [5] (at 50.0 µM) it was 99.2% (active); in experiment [6] (setting [7]) it was 92% (active); in experiment [6] (setting [8]), 38%; in experiment [6] (at 50.0 µM), 99% (active).

Consider `c1ccc2c3ccn4ccc5c6ccccc6[nH]c5c4c-3nc2c1`, for which the growth inhibition was 38% in experiment [1] (setting [7]); 96% (active) in experiment [1] (setting [8]); 65.3% in experiment [1] (at 50.0 µM); 28% in experiment [2] (setting [7]); 88% (active) in experiment [2] (setting [8]); 47.1% in experiment [2] (at 50.0 µM). For the same compound, the growth inhibition was 27% in experiment [3] (setting [7]); 93% (active) in experiment [3] (setting [8]); 47.2% in experiment [3] (at 50.0 µM); 24% in experiment [4] (setting [7]); 39% in experiment [4] (setting [8]); 34.1% in experiment [4] (at 50.0 µM). For the same compound, the growth inhibition is 29% in experiment [5] (setting [7]); 96% (active) in experiment [5] (setting [8]); 43.8% in experiment [5] (at 50.0 µM); 33% in experiment [6] (setting [7]); 98% (active) in experiment [6] (setting [8]); 85.4% (active) in experiment [6] (at 50.0 µM).

`C#CC(C)(C)OC(C)=O`: the growth inhibition in experiment [1] (setting [7]) is -2%; in experiment [1] (setting [8]), 26%; in experiment [1] (at 50.0 µM), 69.9%; in experiment [2] (setting [7]) it was 0%; in experiment [2] (setting [8]), 0%; in experiment [2] (at 50.0 µM), 19.2%. Further, the growth inhibition was -1% in experiment [3] (setting [7]); 5% in experiment [3] (setting [8]); 69.5% in experiment [3] (at 50.0 µM); 2% in experiment [4] (setting [7]); 0% in experiment [4] (setting [8]); 5.75% in experiment [4] (at 50.0 µM). Moreover, the growth inhibition is 1% in experiment [5] (setting [7]); 4% in experiment [5] (setting [8]); 35.6% in experiment [5] (at 50.0 µM); -1% in experiment [6] (setting [7]); 4% in experiment [6] (setting [8]); 76.6% (active) in experiment [6] (at 50.0 µM).

On to `O=C(CC(=O)c1cc(Cl)ccc1O)c1cccnc1`, for which the growth inhibition was 2% in experiment [1] (setting [7]); 95% (active) in experiment [1] (setting [8]); 68% in experiment [1] (at 50.0 µM); 2% in experiment [2] (setting [7]); 49% in experiment [2] (setting [8]); 17.9% in experiment [2] (at 50.0 µM). Also, the growth inhibition was 1% in experiment [3] (setting [7]); 91% (active) in experiment [3] (setting [8]); 49.9% in experiment [3] (at 50.0 µM); 7% in experiment [4] (setting [7]); 49% in experiment [4] (setting [8]); -21.1% in experiment [4] (at 50.0 µM). Further, the growth inhibition in experiment [5] (setting [7]) was 4%; in experiment [5] (setting [8]), 94% (active); in experiment [5] (at 50.0 µM), -16.1%; in experiment [6] (setting [7]) it was 2%; in experiment [6] (setting [8]), 99% (active); in experiment [6] (at 50.0 µM), 47%.

These data come from PubChem BioAssay (NCI).
